KB-V1 cytotox: KB-V1 MDR subline cytotoxicity | KB-V1 MDR cells viability, CellTiter-Glo, 72 h | Potency, µM (titrated, usually from 46.1 µM), most hits filed as cytotoxic | actives 3.4% (n = 400,000) | AID 1347076; also: % is scaled to controls: 0 for no effect and ±100 for the full control effect; nearly all actives have a fitted effect of over 60% in size
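qHTS viability screen in drug-selected KB-V1 MDR cells: 72 h compound treatment at 37 degrees C, ATP luminescence end point.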
HT1080 IDH1KD tx: kills HT-1080 cells with IDH1 knockdown. HT-1080 IDH1 knockdown viability, ATP luminescence, 48 h. Potency, µM (titrated, usually from 46.1 µM), for the others: top-dose activity, negative = toxicity, actives largely listed as cytotoxic. actives 2% (n = 360,000). AID 686971;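 also: 0% = DMSO wells and -100% = cell-free medium wells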
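Viability of IDH1-knockdown HT-1080 fibrosarcoma cells was assessed by CellTiter-Glo after 48 h at 37 °C with titrated compound; concentration-effect curves were classified by fit quality and response size.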
KB-3-1 tox: KB-3-1 parental cell cytotoxicity. KB-3-1 viability, CellTiter-Glo ATP luminescence, 72 h. Potency, µM (titrated, usually from 46.1 µM), actives largely listed as cytotoxic. actives 1.4% (n = 400,000); also: % is scaled to controls: 0 for no effect and ±100 for the full control effect; nearly all actives have a fitted effect of over 60% in size
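72 h, 37 °C compound treatment of KB-3-1 parental cells; CellTiter-Glo added, 10 min, luminescence read. Data corrected against DMSO-only plates and normalized before curve fitting.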
MCF10A rerep: DNA re-replication induction in MCF 10a cells | MCF 10A DNA re-replication, Hoechst nuclear intensity, 48 h | Potency, µM (doses to about 46.1 µM), without a hit: top-dose activity, positive = re-replication, actives largely listed as activators | actives 2.9% (n = 350,000) | AID 624296; also: % of control where 0% means no effect; nearly all actives have a fitted effect of over 50% in size
HT1080NT lethal: kills 2HG-producing HT-1080-NT fibrosarcoma cells | Potency, µM (titrated, usually from 46.1 µM), inactives show at the top dose activity, negative = less viability, actives largely listed as cytotoxic | actives 1.6% (n = 360,000) | HT-1080-NT fibrosarcoma viability, CellTiter-Glo ATP luminescence, 48 h;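 also: NT is the 2HG producing partner of a matched IDH1 knockdown line; 0% = DMSO-treated cells and -100% = media-only wells without cells; nearly all actives have a fitted effect of over 55% in size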
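Viability of the 2HG-overproducing fibrosarcoma line after 48 hours of compound exposure at 37 degrees C was determined by luminescence with CellTiter-Glo, and concentration-effect curves were then fitted and categorized.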
SW480 rereplic: induces DNA re-replication in SW480 colon adenocarcinoma cells; SW480 DNA re-replication, Hoechst DNA content imaging, 48 h; Potency, µM (highest dose often 46.1 µM), without a hit: top-dose re-replication activation, hits mostly activators; actives 1.8% (n = 340,000); AID 624297; also: % of control where 0% means no effect; nearly all actives have a fitted effect of over 55% in size
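Compounds, transferred as 23 nL by pin tool, were incubated with cells for 48 hr; DNA content per nucleus was then quantified by Hoechst staining and fluorescence plate imaging.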
Active calls of the source: *; i = inactive; ? = inconclusive; · = no result shown; ! = a repeat was not active; [ ] = dose if it differs, or a comment. This is a sample that favours compounds with a hit; in the whole collection about 7.9% have one here. Calls follow the shape of the dose curve; as a rule, active = well fitted curve in the direction sought with a large enough effect; inconclusive = small, poorly fitted or top-dose-only effect, or another doubt; inactive = no such curve, though single readings can be large; an effect the other way counts as inactive or inconclusive. Potency is read from the fitted curve at half-maximal effect.

SMILES	KB-V1 cytotox	HT1080 IDH1KD tx	KB-3-1 tox	MCF10A rerep	HT1080NT lethal	SW480 rereplic
O=CCCCC=O	·	·	·	23%	·	0%
Cc1cc(C(=O)NNc2ccc(C)c(C)c2)no1	?	23µM*	?	16µM*	?	?
N/C(=N\N=C\c1cccs1)SC1CC(=O)N(c2ccc(Br)cc2)C1=O (centres undefined)	i	?	i	1%	-16%	10%
OC[C@H]1O[C@@H](c2nc(-c3cccc4ccccc34)no2)[C@H](O)[C@@H]1O	i	-16%	i	·	?	·
COc1ccc(C(=O)CCN2CCCCCC2)cc1	?	10µM*	?	?	?	?
COC(=O)c1ccc(/C=N/Nc2nc(C)c(C)s2)cc1	i	1%	i	23µM*	0%	?
C=CCN(CC=C)Cc1cc(=O)oc2cc(C)cc(C)c12	?	-10%	i	·	-4%	·
O=C(Nc1cccnc1)c1ccc(Br)s1	?	10µM*	i	2%	?	19%
CC(C)(C)c1nnc(NC(=O)c2cc(-c3ccccc3)nc3ccccc23)s1	i	-20%	i	20%	-21%	-1%
CN1Cc2c(N3CCOCC3)nc3sc(C(=O)c4ccccc4)c(N)c3c2CC1(C)C	i	-10%	i	21µM*	-14%	?
CCc1ccc(S(=O)(=O)/N=C2\C=C(Nc3ccc(C(=O)O)cc3)C(=O)c3ccccc32)cc1	i	18µM*	?	4.6µM*	16µM*	9.2µM*
CCN(C(=O)CSc1nc(C)nc2sc(C)c(C)c12)C1CCS(=O)(=O)C1 (centres undefined)	i	-2%	i	-3%	-3%	-21%
CC(C)=CCOc1ccc([C@@H]2COc3c(ccc4c3C=CC(C)(C)O4)C2)c(O)c1	?	?	?	21µM*	?	-11%
Cc1ccc(NC(=O)Cn2nnc(C(=O)NCc3cccs3)c2N)cc1	i	?	i	430%[0.0737 µM]	?	-5%
C[C@H](CO)N1C[C@H](C)[C@H](CN(C)S(=O)(=O)c2cccc(F)c2)Oc2ncc(-c3cccc(C(=O)N(C)C)c3)cc2C1=O	i	4%	i	·	-3%	·
Cc1ccc(C(=O)Nc2nc(-c3ccccn3)cs2)cc1S(=O)(=O)N1CCOCC1	?	4.6µM*	i	21µM*	18µM*	?
Cc1cc(=O)oc2c(O)c(O)ccc12	?	?	i	-52%	-17%	-8%
CCOC(=O)c1c(C)c(C(=O)NCc2ccccn2)c(C)n1CC	16µM*	-1%	i	18%	-14%	?
O=C(COC(=O)c1cc([N+](=O)[O-])ccc1N1CCOCC1)NCc1ccccc1	i	-4%	i	·	-7%	·
CCCCn1c(=N)n(CC(O)COc2cccc(C)c2)c2ccccc21 (centres undefined)	21µM*	?	21µM*	21%	?	?
CC1(C(=O)NCCc2c[nH]c3ccccc23)CCN1Cc1ccccc1OC(F)F (centres undefined)	i	?	?	·	23µM*	·
N=c1n(CCN2CCCCC2)c2ccccc2n1CC(=O)c1cccs1	i	?	?	?	?	8.2µM*
CC(C)CC(NC(=O)C1CCCCC1)C(=O)N1CCN(c2ccccn2)CC1 (centres undefined)	2.6µM*	-3%	i	0%	-2%	-4%
CCC(=O)c1ccc(OCC(O)Cn2c(C)nc3ccccc32)cc1 (centres undefined)	8.2µM*	23µM*	i	5%	-1%	3%
Cc1[nH]n(-c2ccccc2)c(=O)c1C(=O)c1cccc(F)c1	?	-4%	?	12%	?	-8%
SMILES	KB-V1 cytotox	HT1080 IDH1KD tx	KB-3-1 tox	MCF10A rerep	HT1080NT lethal	SW480 rereplic
C[N+](C)(C)c1ccc(/C=C2\C=Cc3ccccc32)cc1	i	·	?	·	·	·
COCCNC(=O)c1cc2c(-c3ccccc3F)nn(C)c2s1	i	-16%	i	19%	-7%	-6%
N#C/C(=C\Nc1ccccc1O)c1nc2ccccc2o1	21µM*	?	i	?	?	-1%
CCOc1ccc2c(ccc(/C=C/c3cc(C)c4cccnc4c3O)[n+]2C)c1	?	23µM*	?	6%	?	?
COc1ccc2c(c1)c(/C=C/c1cc[n+](C)cc1)cn2C	?	-3%	16µM*	-8%	0%	0%
CCN(CC(=O)Nc1ccc(NC(C)=O)cc1)C(=O)c1c(C)nn(Cc2ccc(C)cc2)c1Cl	i	0%	i	3%	1%[9.24 µM]	-10%
COc1c(Cl)cc(C(=O)Nc2cccc(-c3nc4ccccc4[nH]3)c2)cc1Cl	21µM*	·	?	·	·	·
Cc1ccccc1CNC(=O)c1ccc2sc([C@H]3C[C@H](O)[C@@H](CO)O3)nc2c1	i	0%	i	·	-1%	·
Cc1csc(NC(=O)Cc2nn(C)c(=O)c3ccccc23)n1	16µM*	-11%	?	-9%	-8%	1%
CCN(CC)c1ccc(/C=C/c2cccc[n+]2C)c(OC)c1	i	?	0.65µM*	?	?	18µM*
CCOc1ccccc1NC(=O)c1nc(S(=O)(=O)Cc2cccc(C)c2)ncc1Cl	?	-4%	5.2µM*!	?	1%	3.3µM*
Cc1ccc(S(=O)(=O)N(CCc2ccccc2)CC(=O)Nc2ccc(Br)cc2)cc1	i	·	?	·	·	·
CN1CCN(CCCNC(=O)c2ccc(/C=C3\Sc4ccccc4N(Cc4ccc(F)cc4)C3=O)cc2)CC1	i	-28%	i	18µM*	0%	?
O=C(Nc1cccnc1)c1ccc(CN2CCc3ccccc3C2)cc1	?	-19%	i	9%	1%	0%
O=C1/C(=C/c2ccc(Br)cc2)Oc2cc(O)ccc21	?	?	i	15µM*	-20%	?
Cn1c(/C=C/c2ccc(Cl)cc2)c([N+](=O)[O-])c(=O)n(C)c1=O	i	?	?	7.3µM*	?	18%
Cc1onc(-c2ccccc2)c1C(=O)Nc1sc2c(c1C(N)=O)CCC2	?	-1%	i	4%	-29%	7%
CCCCNS(=O)(=O)c1cccc(NC(=O)[C@H]2C[C@H](O)[C@@H](CO)O2)c1	i	2%	i	·	12%	·
O=C(CCN1CCCC1)c1cccs1	i	1%	i	23µM*	-4%	103%
Cc1ccc(OCCCCn2nnc3sc4c(c3c2=O)CCCC4)cc1	i	·	i	·	·	·

Screens: PubChem, National Center for Advancing Translational Sciences (NCATS)
